The list is not random: actives were taken first. Their share in the collection is about 2.7%.
SENP7 inh: inhibitors of human SENP7 protease; 1.5% of 330,000 active; AID 434973; inhibition, % at 5 µM; Q9BQF6; recombinant SENP7, Z-RLRGG-aminoluciferin luminescence, 40 min;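 active = inhibition above about 50% at the single test dose, limit read from the data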;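 note: plate controls were DMSO with enzyme for no effect and no enzyme buffer wells for full effect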
Target sequence (Q9BQF6 706-1050 limits assumed): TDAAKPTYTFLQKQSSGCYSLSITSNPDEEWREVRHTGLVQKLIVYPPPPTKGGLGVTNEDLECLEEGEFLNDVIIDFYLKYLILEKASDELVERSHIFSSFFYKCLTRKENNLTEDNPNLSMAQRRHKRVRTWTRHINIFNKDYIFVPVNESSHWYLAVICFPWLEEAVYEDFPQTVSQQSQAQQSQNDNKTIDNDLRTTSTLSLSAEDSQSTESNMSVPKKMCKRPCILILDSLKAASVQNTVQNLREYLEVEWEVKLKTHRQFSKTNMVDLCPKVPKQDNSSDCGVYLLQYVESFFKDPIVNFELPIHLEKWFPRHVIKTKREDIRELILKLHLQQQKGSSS
SENP6 inh: blocks the human protease SENP6. 1.8% of 330,000 active. Recombinant SENP6 catalytic domain, aminoluciferin luminescence. Q9GZR1. AID 2599. inhibition, % at 10 µM;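 active = inhibition above about 50% at the single tested dose, limit read from the data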;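 note: plate controls were DMSO wells with enzyme for no effect and DMSO wells lacking enzyme for full effect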
HSP90 refold inh: blocks HSP90-mediated luciferase refolding in reticulocyte lysate | Rabbit reticulocyte lysate, luciferase refolding luminescence, 3 h | inhibition, % at 5.6 µM | 0.91% of 290,000 active;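 active = inhibition above the screen-wide mean plus 3 SD, computed separately per campaign, cut at about 16% in these data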;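 note: 0% = DMSO wells and 100% = 60 µM geldanamycin wells; inhibitors lower the luminescence because luciferase stays unfolded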
SENP8 block-1: blocks the human protease SENP8. 1.2% of 330,000 active. Q96LD8. AID 2540. purified SENP8, Z-RLRGG-aminoluciferin cleavage, luminescence. inhibition, % at 10 µM; in the data active = inhibition above about 50%
Target sequence (Q96LD8 whole entry, looked up): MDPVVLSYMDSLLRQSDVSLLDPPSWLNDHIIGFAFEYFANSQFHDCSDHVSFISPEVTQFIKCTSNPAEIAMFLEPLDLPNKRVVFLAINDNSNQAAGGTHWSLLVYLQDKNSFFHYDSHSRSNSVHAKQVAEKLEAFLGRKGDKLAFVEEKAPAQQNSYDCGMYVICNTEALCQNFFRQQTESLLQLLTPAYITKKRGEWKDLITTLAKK
SENP8 block-2: inhibitors of human SENP8 protease. Q96LD8. recombinant SENP8, Nedd8 substrate fluorescence. inhibition, % at 20 µM. 0.64% of 360,000 active. AID 602440; in the data active = inhibition mostly above about 40%, no sharp cut-off; inactive = mostly below about 27%
SENP8 inh conf: confirmation of human SENP8 protease inhibitors; shares compounds with SENP8 block-2; 15% of 1,400 active; inhibition, % at 25 µM; purified SENP8, Nedd8-AMC/pro-Nedd8 cleavage fluorescence, 30 min; in the data active = inhibition mostly above about 39%, no sharp cut-off; inactive = mostly below about 34%
* marks the source's active call; other numbers are inactive results.

Results for COc1ccccc1C(=O)NCCCNc1nc2cc(C)cc(C)c2cc1C#N ?
SENP8 block-2: -376

How did Cc1ccc(-c2ccc(C(=O)Nc3ccccc3)o2)c2ccccc12 do in these assays?
SENP7 inh: -17; SENP6 inh: -8; HSP90 refold inh: -1; SENP8 block-1: -11; SENP8 block-2: -491

Results for COc1ccc(NC(=O)Nc2cc(C)ccn2)cc1 ?
SENP8 block-2: 24

Results for CCC(C)NS(=O)(=O)c1ccc(NC(=O)c2cccs2)cc1 (configuration not stated) ?
SENP7 inh: 23; SENP6 inh: 8; HSP90 refold inh: -3; SENP8 block-1: -1; SENP8 block-2: -5

What do the screens show for `CC1CN(c2ccc([N+](=O)[O-])c(NCCOc3ccc(Cl)cc3)c2)CC(C)N1` (configuration not stated)?
SENP7 inh: -1; SENP6 inh: 2; HSP90 refold inh: 2; SENP8 block-1: -6; SENP8 block-2: 46*; SENP8 inh conf: 16

How did Cc1ccc(S(=O)(=O)N2[C@@H](c3ccc(Cl)cc3)C(C(=O)O)=CC[C@H]2c2ccc(C(C)C)cc2)cc1 do in these assays?
SENP7 inh: 6; SENP6 inh: 14; SENP8 block-1: 10; SENP8 block-2: 1

How did CCC(Oc1ccccc1)C(=O)Nc1ccccc1N1CCCCC1 (configuration not stated) do in these assays?
SENP7 inh: 6; SENP6 inh: -12; HSP90 refold inh: 3; SENP8 block-1: -13; SENP8 block-2: 0

What do the screens show for `COc1ccccc1NC(=O)Cc1csc(NC(=O)c2ccccc2)n1`?
SENP7 inh: 6; SENP6 inh: 8; HSP90 refold inh: 1; SENP8 block-1: 2; SENP8 block-2: 19

Results for COc1ccc(CCN(C)c2ccc(S(=O)(=O)N3CCCC3)cc2[N+](=O)[O-])cc1OC ?
SENP7 inh: -5; SENP6 inh: 5; HSP90 refold inh: -2; SENP8 block-1: -8; SENP8 block-2: 43*; SENP8 inh conf: 10

How did Cc1nn(C)cc1/C=N/O do in these assays?
SENP7 inh: 8; SENP6 inh: -9; HSP90 refold inh: 4; SENP8 block-1: -1; SENP8 block-2: 3

How did Cc1ccccc1C(=O)NCCn1cc(SCC(=O)NCC2CCCO2)c2ccccc21 (configuration not stated) do in these assays?
SENP7 inh: -3; SENP6 inh: 2; HSP90 refold inh: 4; SENP8 block-1: -2; SENP8 block-2: 5

What do the screens show for `CCOC(=O)C1CCN(C(=O)c2ccc(C)o2)CC1`?
SENP7 inh: 0; SENP6 inh: 0; SENP8 block-1: 5; SENP8 block-2: 11

What do the screens show for `CN1CCSc2ccc(C(=O)Nc3ccc(Cl)cc3)cc21`?
SENP7 inh: 5; SENP6 inh: -28; HSP90 refold inh: -4; SENP8 block-1: -18; SENP8 block-2: -424

How did CCOc1ccc(S(=O)(=O)NCCC(=O)NCC(c2ccc(OC)cc2)N2CCOCC2)cc1 (configuration not stated) do in these assays?
SENP8 block-2: 51*; SENP8 inh conf: -8

How did O=C(C1CCC(=O)N1Cc1ccccc1Cl)N1CCN(c2cccc(Cl)c2)CC1 (configuration not stated) do in these assays?
SENP7 inh: -7; SENP6 inh: -25; HSP90 refold inh: 4; SENP8 block-1: -3; SENP8 block-2: 40*; SENP8 inh conf: 5

Results for COc1ccccc1NS(=O)(=O)c1ccc(N/N=C/c2c(C)nn(-c3ccccc3)c2N2CCCC2)c([N+](=O)[O-])c1 ?
SENP7 inh: 10; SENP6 inh: 23; HSP90 refold inh: -3; SENP8 block-1: 2; SENP8 block-2: 45*; SENP8 inh conf: 16

Results for O=C1C(=C(I)I)c2ccccc2-c2ccccc21 ?
SENP8 block-2: 40*; SENP8 inh conf: -1

What do the screens show for `CNC(C)C#Cc1ccc2c(=O)c3c(OC)cccc3oc2c1` (configuration not stated)?
SENP7 inh: -8; SENP6 inh: -3; HSP90 refold inh: -2; SENP8 block-1: -19

How did COc1ccc(C(=O)COc2ccc(C)cc2NC(C)=O)cc1 do in these assays?
SENP7 inh: -7; SENP6 inh: -2; HSP90 refold inh: -2; SENP8 block-1: -2; SENP8 block-2: 41*; SENP8 inh conf: 8

What do the screens show for `COc1ccc(-n2ncc3c(SCC(=O)OC(C)C)ncnc32)cc1`?
SENP8 block-2: -27

What do the screens show for `N/C(=N\OC(=O)c1ccc2ccccc2c1)c1cccc([N+](=O)[O-])c1`?
SENP7 inh: 16; SENP6 inh: 1; HSP90 refold inh: 0; SENP8 block-1: -13; SENP8 block-2: 7

How did CC(=O)Nc1ccccc1NC(=O)C/C(C)=N/NC(=O)c1ccc([N+](=O)[O-])c(Cl)c1 do in these assays?
SENP7 inh: -4; SENP6 inh: -4; HSP90 refold inh: -1; SENP8 block-1: -9; SENP8 block-2: 40*; SENP8 inh conf: 8

How did NS(=O)(=O)c1ccc(N/N=C/c2ccc(C(=O)O)cc2)c([N+](=O)[O-])c1 do in these assays?
SENP7 inh: -2; SENP6 inh: -5; HSP90 refold inh: -1; SENP8 block-1: 1; SENP8 block-2: 29

Results for CCOC(=O)C(=CNNc1ccccc1)C(=O)OCC ?
SENP7 inh: 4; SENP6 inh: -10; HSP90 refold inh: 2; SENP8 block-1: 0; SENP8 block-2: 45*; SENP8 inh conf: 20

How did CCOC(=O)C1=CN(Cc2cccc(F)c2)S(=O)(=O)N(CC)C1c1ccc(Br)cc1F (configuration not stated) do in these assays?
SENP7 inh: 0; SENP8 block-2: 8

Results for Cc1nc(C)n(C)c(=O)c1-c1ccccc1 ?
SENP7 inh: -6; SENP6 inh: -21; HSP90 refold inh: -5; SENP8 block-1: -8; SENP8 block-2: 40*; SENP8 inh conf: 5

How did COc1ccc(-n2[nH]c(C)cc2=O)cc1 do in these assays?
SENP7 inh: -3; SENP6 inh: -6; HSP90 refold inh: 17*; SENP8 block-1: -5; SENP8 block-2: 68*; SENP8 inh conf: 40

Results for O=[N+]([O-])c1cc(C(F)(F)F)cc([N+](=O)[O-])c1NN=C1CCCCC1 ?
SENP7 inh: 6; SENP6 inh: 4; HSP90 refold inh: 1; SENP8 block-1: -4; SENP8 block-2: 42*; SENP8 inh conf: 9

How did O=C(Cn1cc([N+](=O)[O-])cn1)Nc1ccc(Cn2cc(Br)cn2)cc1 do in these assays?
SENP7 inh: -6; SENP6 inh: -12; HSP90 refold inh: -2; SENP8 block-1: -12; SENP8 block-2: 40*; SENP8 inh conf: 5

Results for CSc1nncc(/C(C)=N\Nc2cccc(C)c2)n1 ?
SENP7 inh: 7; SENP6 inh: -6; HSP90 refold inh: -3; SENP8 block-1: 6; SENP8 block-2: 46*; SENP8 inh conf: 16

Bioassay records as filed in PubChem BioAssay.
